# FadD28 FP inh – inhibitors of Mycobacterium tuberculosis FadD28 bisubstrate binding; 360,000 compounds, 0.22% hits; FadD28 bisubstrate probe binding, fluorescence polarization; inhibition, % at 12.5 µM; in the data active = inhibition above about 8.5%, passing the limit was not always enough
# Mtb BioA inh – blocks M. tuberculosis BioA enzyme activity. purified M. tuberculosis BioA enzyme, plate reader. inhibition, % at 9.99 µM. 360,000 compounds, 0.096% hits. AID 602481; in the data active = inhibition above about 40%
# Rv3671c inh – Rv3671c (M. tuberculosis) protease inhibition | P9WHR9 | inhibition, % at 5.96 µM | 320,000 compounds, 0.048% hits; in the data active = inhibition above about 38%;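 also: extracellular domain of Rv3671c used as enzyme; 0% = enzyme with DMSO and 100% = no enzyme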
# Mtb FBA inh – inhibits M. tuberculosis FBA enzyme; purified M. tuberculosis FBA, fluorescence read-out; inhibition, % at 1 µM; 360,000 compounds, 2.3% hits; AID 588726;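 also: 0% = vehicle and 100% = reference inhibitor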
# Target sequence (P9WQA3 whole entry, looked up): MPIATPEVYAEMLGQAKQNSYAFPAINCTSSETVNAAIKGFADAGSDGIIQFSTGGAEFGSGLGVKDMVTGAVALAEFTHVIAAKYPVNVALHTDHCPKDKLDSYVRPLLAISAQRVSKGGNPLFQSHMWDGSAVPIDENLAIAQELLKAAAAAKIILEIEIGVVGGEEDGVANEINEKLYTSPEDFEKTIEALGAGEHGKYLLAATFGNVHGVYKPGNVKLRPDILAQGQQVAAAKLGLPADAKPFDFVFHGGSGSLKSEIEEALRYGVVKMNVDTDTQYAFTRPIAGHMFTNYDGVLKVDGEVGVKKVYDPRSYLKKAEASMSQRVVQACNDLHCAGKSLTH
# GDH-TPI counter-1 – GDH-TPI coupled enzyme inhibition counter-screen. GDH-TPI coupled enzyme counterscreen, NADH absorbance. inhibition, % at 4.8 µM. 360,000 compounds, 1.2% hits. AID 588335; in the data active = inhibition above about 30%;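 also: 0% = DMSO wells and 100% = wells lacking the enzyme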
# Mtb FBA confirm – confirmation of M. tuberculosis fructose-bisphosphate aldolase inhibitors. shares compounds with Mtb FBA inh. purified M. tuberculosis FBA, fluorescence read-out. inhibition, % at 1 µM. 5,600 compounds, 78% hits;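 also: 0% = vehicle wells and 100% = reference inhibitor wells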
# GDH-TPI counter-2 – counter-screen for M. tuberculosis FBA inhibitors: GDH-TPI coupled enzyme inhibition; 5,600 compounds, 81% hits; GDH-TPI coupled enzyme counterscreen, fluorescence; AID 652141; inhibition, % at 1 µM; shares compounds with Mtb FBA inh; in the data active = inhibition above about 10%
# * marks the source's active call; other numbers are inactive results; . = not tested or not shown; + = active, no number. Compounds with a hit are over-represented: about 3% of the library has one in this group of screens. Rule as the data show it, unless noted: active = inhibition above about 27%; inactive = the rest.
SMILES,FadD28 FP inh,Mtb BioA inh,Rv3671c inh,Mtb FBA inh,GDH-TPI counter-1,Mtb FBA confirm,GDH-TPI counter-2
COc1cc(/C=N/NC(=O)c2ccncc2)ccc1O,-3,0,3,-1,23,.,.
S=c1[nH]c2ccc(Cl)cc2[nH]1,-1,-1,-5,2,13,.,.
CCn1c(/C=C/c2ccccc2)nc2ccccc21,-2,1,0,58*,65*,+,+
CC(C)CN(C(=O)COC(=O)c1cccc2ccccc12)c1c(N)n(Cc2ccccc2)c(=O)[nH]c1=O,0,.,-9,0,12,.,.
CC1(C)CC(=O)c2cc(OCC(=O)N3CCN(Cc4ccccc4)CC3)ccc2O1,-1,.,17,7,4,.,.
CCCn1c(=O)[nH]c(=O)c2c1nc(-c1cccs1)n2CCOC,1,.,4,90*,15,+,167*
O=C(c1cc2c(=O)n3ccccc3nc2s1)N1CCc2ccccc2C1,.,.,-10,.,.,.,.
O=C(NCC1CC1)c1ccc(-c2cn[nH]c2)c2ccoc12,-3,1,.,27*,6,43*,31*
Cc1nc2ccc(-c3nc4ccccc4o3)cc2[nH]1,-6,-1,-4,50*,13,63*,56*
COc1ccc(OC)c(/C=C/C(=O)NCCc2nc3ccccc3[nH]2)c1,-4,0,-2,50*,16,83*,53*
C[C@H](CO)N1C[C@H](C)[C@H](CN(C)Cc2ccccc2)OCCCC[C@H](C)Oc2ccc(NC(=O)NC3CCCCC3)cc2C1=O,.,-1,.,.,.,.,.
Cc1nnc(SCC(=O)NC(C)(C)C)n1NCc1ccc(N(C)C)cc1,-1,0,5,44*,9,60*,54*
CCCN1[C@@H]2c3ccc(-c4cccnc4)c(=O)n3C[C@@H]2[C@@H](CO)[C@@H]1C(=O)NC1CCC1,.,6,.,.,.,.,.
COc1ccc(OC)c(/C=C/C(=O)N(C)CC(=O)Nc2cc(C)ccc2C)c1,-2,0,-6,29*,7,34*,29*
Cc1ccc(C=Nc2ccccc2C(N)=O)cc1,-3,0,0,65*,1,83*,74*
CCN(CC)CCNC(=O)c1cc2c(=O)n(C)c3ccccc3c2s1,-1,10,-6,71*,11,129*,87*
Cc1ccc(S(=O)(=O)NCC[C@@H]2CC[C@H](NC(=O)Nc3cccc(F)c3)[C@@H](CO)O2)cc1,.,6,.,.,.,.,.
C[C@H]1CN([C@@H](C)CO)C(=O)c2cccc(NC(=O)C3CCOCC3)c2O[C@H]1CN(C)Cc1ccc(C(F)(F)F)cc1,.,-3,.,.,.,.,.
CCC(=O)Oc1ccc2oc(=O)cc(C)c2c1,-3,-1,-1,1,-1,.,.
CCC(=O)Nc1c(C#N)c2nc3ccccc3nc2n1-c1ccc(C)cc1,-4,.,.,38*,11,80*,84*
Cn1c2ccccc2c2ncn(Cc3ccc(F)cc3)c(=O)c21,-2,0,-3,16,3,.,.
Cc1noc(C)c1S(=O)(=O)Nc1ccc2c(c1)CC(=O)N([C@H](C)CO)C[C@@H](C)[C@H](CN(C)C(=O)Nc1cccc3ccccc13)O2,.,4,.,.,.,.,.
COc1ccc(-c2cc(C(F)(F)F)nc(SCC(=O)NCCCN3CCOCC3)n2)cc1,-2,.,-6,34*,11,111*,84*
Cn1c(=O)c2cc(NC(=O)NCc3ccc(Cl)cc3Cl)ccc2n1Cc1ccccc1,0,-1,.,48*,8,152*,117*
Cc1ccccc1-c1cnc2c(c1)C(=O)N([C@@H](C)CO)C[C@H](C)[C@H](CN(C)CC1CCCCC1)O2,.,1,.,.,.,.,.
SMILES,FadD28 FP inh,Mtb BioA inh,Rv3671c inh,Mtb FBA inh,GDH-TPI counter-1,Mtb FBA confirm,GDH-TPI counter-2
O=C1c2cccc3cccc(c23)C(=O)N1CC1CCN(S(=O)(=O)c2ccccc2)CC1,0,0,.,54*,-5,47*,29*
CCOc1ccc(-c2nc(C#N)c(NCc3ccco3)o2)cc1,-2,.,-8,53*,8,58*,50*
NS(=O)(=O)c1cccc(NC(=O)CSc2nc3nc(-c4cccs4)cc(C(F)(F)F)c3c(=O)[nH]2)c1,-7,-2,-44,33*,22,173*,119*
O=C(c1ccncc1)N1CC[C@@H]2[C@@H](CO)Nc3ccc(-c4ccccc4)cc3[C@@H]21,.,10,.,.,.,.,.
CCC(=O)Nc1nnc(-c2ccncc2)s1,0,.,2,43*,-3,100*,89*
C=CCOc1ccc(CNCC2CCCO2)cc1 (stereo unspecified),0,-1,10,0,-4,.,.

# From PubChem
